Compound activity: PubChem BioAssay, National Center for Advancing Translational Sciences (NCATS)
A selection: hits, their analogues and other compounds. The true share with any hit is near 3.9%.
HT1080-NT tox: kills 2HG-producing HT-1080-NT fibrosarcoma cells. hit rate 1.6% among 360,000. HT-1080-NT fibrosarcoma viability, CellTiter-Glo ATP luminescence, 48 h. Potency, µM (doses to about 46.1 µM), without a hit: at the top dose activity, negative = less viability, usual class: cytotoxic;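 further: NT is the 2HG producing partner of a matched IDH1 knockdown line; 0% = DMSO-treated cells and -100% = media-only wells without cells; nearly all actives have a fitted effect of over 55% in size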
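Viability by CellTiter-Glo luminescence after 48 h compound exposure at 37C of HT-1080-NT cells (750/well, RPMI, 5% FBS). % activity scaled between DMSO wells and medium-only wells, then curve-fitted and categorized by curve class.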
HepG2 tox: HepG2 cytotoxicity, counter-screen for TGF-b inhibitors; HepG2 CAGA-GFP viability, ATP luminescence, 18 h; Potency, µM (titrated, usually from 46.1 µM), for inactives: at the highest dose activity change, negative = cytotoxicity, hits mostly cytotoxic; hit rate 0.76% among 410,000; AID 588856
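HepG2 CAGA-GFP cells (1000/well, DMEM with 1% FBS) received compound, then TGF-beta at 500 pg/mL final, and were incubated 18 hours at 37 degrees C. Viability was read by CellTiter-Glo luminescence. Media-only wells were set as complete cell-killing and DMSO as no toxicity.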
ATXN2 expr inh: reduces ATXN2 reporter expression in HEK-293 cells; HEK-293 ATXN2-luciferase reporter, luminescence, 24 h; Potency, µM (doses to about 57 µM), for the others: at the highest dose activity change, negative = inhibition, usual class: inhibitors; hit rate 0.72% among 360,000; further: on the % scale 0 is the no-effect control and ±100 the full control effect; nearly all actives have a fitted effect of over 55% in size
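qHTS (up to 57 uM final) was run with 24 h compound exposure of reporter cells at 37 °C. Each well was multiplexed: SteadyGlo luminescence measured ATXN2-luciferase expression after a fluorogenic Gly-Phe-AFC viability readout (25 uM final).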
ATXN viability: viability counter-screen for ATXN expression inhibitors; Potency, µM (doses to about 56.7 µM), most hits filed as cytotoxic; hit rate 0.49% among 400,000; S2 cells (HEK-293 line with an ATXN2-luciferase reporter) viability, CellTiter-Fluor protease fluorescence, 24 h; further: nearly all actives have a fitted effect of over 40% in size
TGFb SMAD3 inh: inhibitors of TGF-b signaling. HepG2 CAGA-GFP TGF-b/SMAD3 reporter, GFP fluorescence, 18 h; TGF-beta stimulated, 500 pg/mL final. Potency, µM (titrated, usually from 46.1 µM), inactives show top-dose activity, negative = inhibition, usual class: inhibitors. hit rate 1.2% among 410,000. AID 588855; further: on the % scale 0 is the no-effect control and ±100 the full control effect; nearly all actives have a fitted effect of over 65% in size
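Cell-based qHTS in HEPG2 carrying a CAGA-GFP Smad reporter; compounds added before 500 pg/mL final TGF-beta, 18 h incubation at 37 degrees C, GFP fluorescence quantified per cell by imaging cytometry.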
HT1080 IDH1KD tx: HT-1080 IDH1 knockdown cell toxicity (counter line); HT-1080 IDH1 knockdown viability, ATP luminescence, 48 h; Potency, µM (top dose mostly 46.1 µM), without a hit: at the top dose activity, negative = toxicity, actives largely listed as cytotoxic; hit rate 2% among 360,000;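 further: 0% = DMSO wells and -100% = cell-free medium wells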
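Assay cells: HT-1080 with IDH1 knockdown, 750 per well, RPMI/5% FBS. Exposure: 48 h at 37 °C following 2 h pre-incubation. Read: CellTiter-Glo luminescence; fitted concentration-response, curve class assigned.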
* hit, by the source's call; i = inactive; ? = inconclusive; / = no result shown; ! = repeats disagree; [ ] = remark or other dose. The call rests on the fitted dose curve; in most records, active means well fitted curve in the direction sought with a large enough effect; inconclusive means small, poorly fitted or top-dose-only effect, or another doubt; inactive means no such curve, though single readings can be large; an effect the other way counts as inactive or inconclusive. Potency means the concentration at half of the fitted maximal effect.

SMILES	HT1080-NT tox	HepG2 tox	ATXN2 expr inh	ATXN viability	TGFb SMAD3 inh	HT1080 IDH1KD tx
CCCCCC(=O)Nc1nc(C)c(-c2csc(Nc3ccc(Cl)cc3)n2)s1	-23%	-26%	-8%	?	9%	?
O=[N+]([O-])c1ccccc1C=NNc1ccccc1	?	4%	44%	i	1%	?
CCOc1ccccc1NC1=CC(=O)CC(c2ccccc2)C1 (stereo not given)	?	2%	-25%	?	5%	13µM*
O=C(COc1ccc(Oc2ccccc2)cc1)NCc1cn2ccccc2n1	2.6µM*	13%	-16%	?	?	3.3µM*
CN(Cc1ccccc1)CC(O)COc1ccc(CNCc2cccnc2)cc1 (stereo not given)	-9%	-9%	/	i	3%	?
NC(=O)c1c(OCc2c(F)cc(Br)cc2F)nsc1NC(=O)NCCCCN1CCCC1	/	/	31µM*	/	/	/
CC(NC(=O)c1ccc(Cl)c(Cl)c1)c1ccc(-c2ccccc2)cc1 (stereo not given)	-2%	13%	/	i	23%	4%
COC(=O)c1ccc(NC(=O)CCc2c(C)nc3c(c2C)c(=O)n(C)c(=O)n3C)cc1	/	-1%	-2%	i	4%	/
CC1CCCN(CC(=O)Nc2ccc(S(=O)(=O)N3CCCCCC3)cc2)C1 (stereo not given)	22µM*	0%	-7%	i	-32%	?
CCOC(=O)Cc1nn(Cc2nc(-c3ccc(C)cc3)cs2)c(=O)c2ccccc12	16µM*	-23%	/	i	-17%	-8%
CCc1nnc(NC(=O)CSc2nnc3c(C)cc4c(C)ccc(C)c4n23)s1	5.8µM*	0%	-4%	i	0%	6.5µM*
Cc1ccc(OCCSc2nc3ccccc3n2CC(=O)N2CCOCC2)c(C)c1	/	-11%	5%	?	7%	/
COc1ccc(CC(=O)NCC(c2ccc(N(C)C)cc2)N2CCOCC2)cc1OC (stereo not given)	/	-3%	/	/	-1%	/
CC(C)=CNNC(=O)c1ccc(O)cc1	/	-4%	/	/	-4%	/
Cc1cc(SCc2sc(-c3ccc(C(F)(F)F)cc3)nc2C)ccc1OCC(=O)O	/	/	27%	/	/	/
CCOC(=O)C(=O)/C(C#N)=C/Nc1ccccc1	9%	5%	1%	i	-6%	18%
CC(C)(C)n1ncc2c(=O)n(Cc3cccc(C(F)(F)F)c3)cnc21	/	-20%	/	/	?	/
Cn1c(NCCN2CCCC2)nc2cc(-c3cccc(C(F)(F)F)c3)sc2c1=O	21µM*	-87%	?	?	?	?
C(=C\c1ccnc2ccccc12)/c1ccc2ccccc2n1	/	-58%	/	/	?	/
CSc1ncccc1C(=O)N1CCOc2ccc(C(C)(O)CCn3cccn3)cc2C1 (stereo not given)	/	/	/	i	/	/
Cc1ccccc1C(C(=O)NC1CCCCC1)N(C(=O)Cn1ccnc1C)c1cccc(F)c1 (stereo not given)	/	/	19%	/	/	/
Cc1cccc(CNC(=O)c2cnn(-c3nccc(-c4ccccc4C(F)(F)F)n3)c2C)n1	/	/	/	i	/	/
COc1ccc(NS(=O)(=O)Cc2ccccc2)cc1OC	0%[9.24 µM]	3%	6%	i	7%	-20%
C/C1=C\CCC2C(/C=C(\C)CC1)OC(=O)C2CN1CCCCC1 (stereo not given)	?	-49%	18%	i	?	21µM*
O=C(NC(c1ccccc1)c1ccc2ccccc2n1)C1CCN(Cc2cccc(C(F)(F)F)c2)CC1 (stereo not given)	?	-26%	?	?	?	15µM*
SMILES	HT1080-NT tox	HepG2 tox	ATXN2 expr inh	ATXN viability	TGFb SMAD3 inh	HT1080 IDH1KD tx
N#Cc1ccccc1Cn1cc(/C=C/[N+](=O)[O-])c2ccccc21	23µM*	7.1µM*	?	/	4.5µM*	23µM*
CN(C)c1ccc(/C=C2/C[N+](C)(C)C/C(=C/c3ccc(N(C)C)cc3)C2=O)cc1	?	13µM*	-12%	13µM*	0%	16µM*
Nc1c(C(=O)Nc2ccccc2)c2nc3ccccc3nc2n1CCCN1CCOCC1	23µM*	14µM*	?	i	?	18µM*
O=C(CN1CCN(C(=O)N2CCOCC2)CC1)Nc1ccc(Br)cc1	2%	-3%	-9%	i	-5%	4%
Cc1ccc(NC(=O)C(OC(=O)c2ccc(C=O)cc2)c2ccccc2)cc1Cl (stereo not given)	?	-30%	-1%	i	?	23µM*
C=C1C(=O)C23C(O)C1CCC2C12CCCC(C)(COC(C)=O)C1C(O)C3(O)OC2 (stereo not given)	8.2µM*	3.2µM*	?	7.1µM*	2µM*	1.8µM*
O=S(=O)(c1ccc(Cl)cc1)c1nc(-c2cccs2)oc1SCc1ccccc1F	/	-17%	0%	i	-12%	/
O=C(c1cn(C2CCCN(Cc3cccc(Oc4ccccc4)c3)C2)nn1)N1CCCC1 (stereo not given)	/	/	/	i	/	/
CCOC(=O)C(=Cc1ccc(OCc2ccc([N+](=O)[O-])cc2)c(OC)c1)C(=O)OCC	21µM*	-72%	?	22µM*	?	?
O=C(NC(c1ccccc1)c1ccc2ccccc2n1)C1CCN(Cc2ccc(Oc3ccccc3)cc2)CC1 (stereo not given)	?	-16%	-26%	?	?	13µM*
COc1ccc(-n2cc(-c3ccc(C)cc3)[n+]3c2SCC3)cc1	2.9µM*	-30%	?	i	-18%	2.3µM*
COCCCN1C(=O)c2[nH]nc(-c3ccccc3O)c2C1c1ccc(OC)cc1 (stereo not given)	/	-24%	/	/	-3%	/
COc1cc2ncnc(Nc3ccc(F)c(Cl)c3)c2cc1NC(=O)C=CCN1CCCCC1	/	/	31µM*	/	/	/
COC(=O)c1[nH]c2c(c1C)C(=O)CC(c1cc(OC)ccc1OC)C2 (stereo not given)	?	2%	-9%	?	-3%	21µM*
Cc1ccc(-n2[nH]c(C)c(/C=N/n3c(C)nc4ccccc4c3=O)c2=O)cc1	18µM*	6.3µM*	-23%	i	3%	11µM*
COc1ccc2ccccc2c1/C=N/NC(=S)Nc1cc(S(=O)(=O)N2CCOCC2)ccc1N1CCOCC1	-2%	0%	4%	i	15%	-3%
